VACV Venus inh: qHTS for Stage-Specific Inhibitors of Vaccinia Orthopoxvirus: Venus Reporter Primary qHTS. Potency, µM (top dose mostly 36.5 µM), without a hit: at the top dose activity change, negative = inhibition, usual class: inhibitors. 0.46% of 330,000 active. Vaccinia virus Venus reporter expression, fluorescence; calls by dose curve; tested in A549 cells; further: potency means the concentration at half of the fitted maximal effect; nearly all actives have a fitted effect of over 30% in size
HCMV antiviral: qHTS Assay for inhibitors of the human cytomegalovirus (HCMV). activity change, negative = inhibition, % at 57.5 µM. HFF cells, HCMV-luciferase reporter, 72 h; stronger effect = lower value. 4.5% of 410,000 active; in the data active means activity change below about -60%; inconclusive means no clear call, values can overlap the other calls; inactive means above about -39%
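Luciferase read-out from HCMV-luciferase-infected HFFs (MOI 1 PFU/cell) 72 h post infection at 37C; compounds added after 16 h cell attachment; activity normalized between buffer-only basal and Salinomycin (10uM) inhibitor controls.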
Vaccinia mCherry: qHTS for Stage-Specific Inhibitors of Vaccinia Orthopoxvirus: mCherry Reporter Primary qHTS; AID 720579, 2013; Potency, µM (titrated, usually from 36.5 µM), for the others: at the highest dose activity change, negative = inhibition, usual class: inhibitors; 0.63% of 310,000 active; Vaccinia virus mCherry reporter infection, fluorescence; calls by dose curve; tested in A549 cells; further: potency means the concentration at half of the fitted maximal effect; nearly all actives have a fitted effect of over 35% in size
HCV inhibitor: qHTS Assay for Inhibitors of Hepatitis C Virus (HCV) | Huh7.5.1 HCVcc-Cre infection, luciferase reporter, 44 h | Potency, µM (doses to about 41.8 µM), inactives show top-dose activity change, negative = inhibition, actives largely listed as inhibitors | 3.4% of 340,000 active | AID 651820, 2012; further: potency means the concentration at half of the fitted maximal effect
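Luciferase read-out (15 sec integration) after a 15 min room-temperature substrate step quantifies HCVcc-Cre infection. Cells, 1,000 per well, had compound added 4 h post-plating, then virus at ~0.5 moi, and were cultured 44 h.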
FMDV antiviral: High Throughput Screening for Foot and Mouth Disease Virus Antivirals; Potency, µM (titrated, usually from 57.9 µM), without a hit: top-dose activity change, negative = inhibition, actives largely listed as inhibitors; 1.2% of 410,000 active; AID 1159524, 2015; FMDV antiviral cell-based qHTS; calls by dose curve; tested in HEK293T cells; further: read-out not given here; potency means the concentration at half of the fitted maximal effect; nearly all actives have a fitted effect of over 45% in size
Sm TGR inh: qHTS Assay for the Inhibitors of Schistosoma Mansoni Peroxiredoxins; Potency, µM (highest dose often 114 µM), without a hit: top-dose activity change, negative = inhibition, actives largely listed as inhibitors; 3% of 360,000 active; AID 485364, 2010; Schistosoma mansoni thioredoxin glutathione reductase (TGR), Q962Y6; purified TGR, DTNB reduction, TNB absorbance 405 nm; further: potency means the concentration at half of the fitted maximal effect; nearly all actives have a fitted effect of over 60% in size
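Kinetic colorimetric format: TGR-catalysed, NADPH-driven DTNB reduction monitored via TNB absorbance. Enzyme dispensed at 20 nM; compound exposure 15 min at room temperature before reaction start.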
* = called active by the depositor; i = inactive; ? = inconclusive; nt = no result shown; [ ] = another dose, or the depositor's remark. Shown are actives, neighbours in structure and some others; about 9.3% of the full set was active somewhere. Unless noted, the call rests on the fitted dose curve; in most records, active means well fitted curve in the direction sought with a large enough effect; inconclusive means small, poorly fitted or top-dose-only effect, or another doubt; inactive means no such curve, though single readings can be large; an effect the other way counts as inactive or inconclusive. On the % scale 0 is the no-effect control and ±100 the full control effect.

SMILES	VACV Venus inh	HCMV antiviral	Vaccinia mCherry	HCV inhibitor	FMDV antiviral	Sm TGR inh
CCOc1ccccc1NC(=O)/C=C/C(N)=O	0.5%	9.3	-14.9%	12.6%	nt	3.98µM*
Cc1ccc(S(=O)(=O)Nc2cc3c(cc2C)n(C)c(=O)c(=O)n3C)cc1	-5.4%	15.0	-12.5%	nt	-12.7%	-1.3%
Cc1ccc(S(=O)(=O)C=CS(=O)(=O)c2ccc(C)cc2)cc1	-21.3%	?	?	nt	?	nt
COc1ccccc1CN1CC(C(=O)NCc2nc3ccccc3n2C)CCC1=O (stereo not given)	-14.3%	-64.3*	i	nt	-6.5%	5.4%
COc1ccc(C(=O)N/C(=C\c2ccco2)C(=O)OCc2ccco2)cc1	-2.4%	29.3	-5.3%	-5.1%	26.2%	28.2µM*
COc1ccccc1NS(=O)(=O)c1cccc(NC(=O)NCCCl)c1	-3.9%	9.6	-9.4%	10.1%	7.5%	-6.7%
COc1ccccc1NC(=O)CCN1C(=O)/C(=C\c2cc(OC)c(OC)c(OC)c2)SC1=S	nt	-29.8	nt	13.8%	-29.9%	4.0%
O=C(CSc1nc2ccccc2c(=O)n1-c1ccc(OC(F)F)cc1)NC1CC1	-1.8%	-7.0	-12.7%	-4.8%	-4.5%	-0.3%
Cc1ccc(NC(=O)COC(=O)CN2CCCCCC2=O)cc1C	nt	45.9	nt	-5.0%	-15.3%	-3.9%
O=C(Nc1cccc(S(=O)(=O)N2CCCCC2)c1)C1CC(=O)N(c2ccc3c(c2)OCCO3)C1 (stereo not given)	nt	-30.0	nt	12.6µM*	?	3.7%
COc1ccccc1/C=C/C(=O)OCC(=O)NCc1ccco1	-0.1%	-28.8	-15.1%	-3.5%	-8.7%	1.4%
O=C(Cc1nc(=O)c2ccccc2s1)Nc1ccccc1	nt	-105.6*	nt	-2.1%	63.9%	-31.3%
O=C(CCc1nc(-c2ccccc2Cl)no1)Nc1cccnc1	-18.6%	-19.3	-10.4%	12.6µM*	?	-0.2%
Cc1ccccc1OCC(=O)N/N=C/c1sc(=O)n(Cc2cccc(C(=O)O)c2)c1Cl	-8.5%	-26.3	i	?	-3.4%	?
Cc1ccc(N2C(=O)N(CC(=O)Nc3cc(C)cc(C)c3)C(=O)C2C)cc1 (stereo not given)	-11.0%	?	i	?	-18.0%	11.5%
Cc1nn(C)cc1C(=O)Nc1c(C)nn(Cc2ccccc2Cl)c1C	-7.5%	-79.5*	-20.9%	7.1%	-0.9%	0.5%
Cc1ccc(NC(=O)c2ccco2)c(NC(=O)c2cccs2)c1	-18.1%	14.6	i	11.2µM*	nt	-11.0%
O=C(N=C1c2ccccc2CN1c1ccc(F)c(F)c1)c1cccnc1	-3.4%	?	i	2.4%	11.2%	44.7µM*
CCn1c(NCCO)nc2c(c1=O)C(C)(CC)Cc1ccccc1-2 (stereo not given)	-26.6%	-21.3	-10.0%	-3.8%	-7.6%	0.0%
NC(=S)N=Nc1c(O)cc(O)c2[nH]c(=O)ccc12	-2.1%	0.0	-4.4%	-0.4%	-14.0%	nt
COc1ccc(-n2nc(C)c3c(C(F)(F)F)cc(-c4cccnc4)nc32)cc1	-7.4%	-72.6*	-14.7%	nt	-8.4%	0.9%
Cc1c(C(=O)NCc2ccc(Cl)c(Cl)c2)sc(=O)n1Cc1ccc(C(=O)N(C)C)cc1	-13.2%	-68.6*	11.7%	nt	?	nt
COc1cccc(N2CCN(c3ncnc4c3[nH]c3ccc(F)cc34)CC2C)c1 (stereo not given)	7.08µM*	-97.1*	nt	1.58µM*	2µM*	-9.7%
CCN1C(=O)c2ccccc2S(=O)c2ccc(C(=O)NCCN(CC(C)C)CC(C)C)cc21 (stereo not given)	-18.3%	-36.5	i	-7.5%	-17.6%	-24.6%
CC(C)Oc1cc(F)ccc1-c1cc(C(=O)NCc2cccnc2)[nH]n1	-15.9%	-24.2	-24.3%	nt	-12.0%	nt
SMILES	VACV Venus inh	HCMV antiviral	Vaccinia mCherry	HCV inhibitor	FMDV antiviral	Sm TGR inh
CC1CN(c2ccc(C(F)(F)F)cc2[N+](=O)[O-])CCN1S(C)(=O)=O (stereo not given)	-18.6%	-22.8	i	3.6%	?	-9.2%
COc1ccc2c(c1)CCc1c(C(=O)Nc3c(C)nn(Cc4ccc(C)cc4)c3C)noc1-2	?	-96.3*	?	nt	?	1.2%
Cc1ccc[n+](/C(C(=S)NCc2ccco2)=C(/[O-])c2ccccc2Cl)c1	nt	-23.9	nt	13.0%	10.4%	31.6µM*
Cc1ccc(Cl)cc1N1CCN(C(=O)c2ccc3c(Cl)c4c(nc3c2)CCCC4)CC1	-28.9%	-5.1	?	nt	-8.1%	-3.1%
O=C(Nc1ccc([N+](=O)[O-])cc1)C(=O)Nc1cccc(C(=O)O)c1	nt	0.0	nt	3.8%	10µM*	8.7%
CCN1C(=O)C2(C(C#N)=C(N)Oc3n[nH]c(-c4ccccc4)c32)c2ccccc21 (stereo not given)	nt	-7.8	nt	-4.0%	1.4%	-10.1%
Cc1nn(-c2ccccc2)c(Cl)c1C(=O)NC1CCCCC1	-21.7%	9.3	-15.7%	-0.1%	10.0%	-1.8%
Cc1ccc(NS(=O)(=O)c2ccc(C(=O)NCc3ccccn3)cc2)cc1	-11.4%	-12.1	-7.1%	0.0%	10.6%	-12.3%
Cc1cc(=O)n(C)c(=O)n1CCCCCN1CCCC1	-6.6%	29.7	nt	2.1%	-10.4%	-13.6%
COCCNC(=S)N/N=C1\CC(C)CC(C)(C)C1 (stereo not given)	11.2%	-76.0*	-17.8%	9.3%	-15.9%	?
CN1CCN(c2ccccc2NC(=O)c2ccc(Br)o2)CC1	-10.7%	-21.6	nt	?	-14.2%	-1.3%
COc1ccc(C(=O)n2nc(-c3ccco3)nc2NCc2cccs2)cc1OC	-17.3%	44.1	-18.5%	nt	0.0%	20µM*
O=C(CC1(O)C(=O)Nc2ccccc21)c1ccc(-n2cccc2)cc1 (stereo not given)	-5.5%	38.6	i	-2.2%	13.9%	50.1µM*
Cc1cccc(CN2C(=O)N/C(=C/c3cc(C)n(-c4ccccn4)c3C)C2=O)c1	-26.3%	-38.5	-2.8%	1.78µM*	3.7%	-28.2%
Cc1cccc(NC(c2cccc(Cl)c2)c2ccc3cccnc3c2O)n1 (stereo not given)	?	-97.8*	?	nt	-12.0%	4.47µM*
CC(=O)c1cccc(NCC(=O)c2ccc(C)c([N+](=O)[O-])c2)c1	-10.3%	24.2	?	-24.5%	11.7%	-14.3%
Cc1cnc(-n2ncc(C(=O)N(C)CC3CCCN(C)C3)c2C2CC2)nc1-c1cccs1 (stereo not given)	-11.6%	nt	-19.8%	nt	-15.8%	nt
c1ccc(Cc2nnc3sc(-c4ccncc4)nn23)cc1	nt	?	nt	-16.9%	-6.2%	-3.4%

High-throughput results (PubChem BioAssay)
